Measured values: PubChem BioAssay (NCATS)
A number with no mark means an inactive call. Results filed as inconclusive are left out. Where a call stands in place of a potency, no number is given. Calls of active or inactive are those of the source. Unless noted, the call rests on the fitted dose curve; in most records, active means well fitted curve in the direction sought with a large enough effect; inconclusive means small, poorly fitted or top-dose-only effect, or another doubt; inactive means no such curve, though single readings can be large; an effect the other way counts as inactive or inconclusive.

How the values were obtained:
[1] = target: Rap guanine nucleotide exchange factor 3 (Homo sapiens) (UniProt O95398); assay: Confirmatory qHTS for agonist of cAMP-regulated guanine nucleotide exchange factor 3 (EPAC1) (AID 1645881);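 further: EPAC1 catalysed release of BODIPY-GDP from Rap1B seen as fluorescence loss; nearly all actives have a fitted effect of over 75% in size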
[2] = target: Rap guanine nucleotide exchange factor 4 (Homo sapiens) (UniProt Q8WZA2); assay: Confirmatory qHTS for agonist of cAMP-regulated guanine nucleotide exchange factor 4 (EPAC2) (AID 1645884);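 further: nucleotide exchange releases bodipy-GDP from Rap1 and this lowers its fluorescence; nearly all actives have a fitted effect of over 65% in size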
[3] = target: Rap guanine nucleotide exchange factor 4 (Homo sapiens) (UniProt Q8WZA2); assay: Confirmatory qHTS for antagonist of cAMP-regulated guanine nucleotide exchange factor 4 (EPAC2) (AID 1645885); further: nearly all actives have a fitted effect of over 25% in size; further: potency means the concentration at half of the fitted maximal effect
[4] = target: Rap guanine nucleotide exchange factor 3 (Homo sapiens) (UniProt O95398); assay: Counterscreen qHTS for antagonist of cAMP-regulated guanine nucleotide exchange factor 3 (EPAC1) (AID 1645888);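 further: fluorescence loss as bound BODIPY-GDP is released from Rap1B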
Summary of the method: (§1)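 Rap1B-BODIPY-GDP 250 nM + GDP 50 uM; cpds 7-pt, final 9.74 nM–152 uM (activator mode) or from 7.32 nM upwards (inhibitor mode); RT; FI 480/540 nm at 5 and 30 min, then ± cAMP, reread.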

[5] = target: Rap guanine nucleotide exchange factor 3 (Homo sapiens) (UniProt O95398); assay: Counterscreen qHTS for agonist of cAMP-regulated guanine nucleotide exchange factor 3 (EPAC1) (AID 1645889); further: nearly all actives have a fitted effect of over 40% in size; further: potency means the concentration at half of the fitted maximal effect
Summary of the method: as §1

[6] = target: Rap guanine nucleotide exchange factor 3 (Homo sapiens) (UniProt O95398); assay: Confirmatory qHTS for antagonist of cAMP-regulated guanine nucleotide exchange factor 3 (EPAC1) (AID 1645880); further: nearly all actives have a fitted effect of over 55% in size
Summary of the method: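 Nucleotide exchange uses 100 nM EPAC1, 250 nM RAP1B-BODIPY-GDP and 50 uM GDP, with compounds in a concentration-titration series. After 5 min at room temperature, fluorescence (480 nm ex/540 nm em) is read every 5 min for 30 min. Data are normalized to control ATA and DMSO.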

[7] = target: DNA repair nuclease/redox regulator APEX1 (Homo sapiens) (UniProt P27695); assay: qHTS Validation Assay for Inhibitors of the Human Apurinic/apyrimidinic Endonuclease 1 (APE1) (AID 1705;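 further: TAMRA fluorescence gain over two minutes as APE1 cuts a quenched THF abasic duplex; series mostly up to about 57 µM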)
Summary of the method: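 Substrate: 50 nM final fluorophore/quencher THF-abasic duplex. Enzyme preincubated with compounds 15 min, RT. Progress derived from fluorescence difference, third minus first kinetic read.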

[8] = target: Endonuclease 4 (Escherichia coli (strain K12)) (UniProt P0A6C1); assay: Counterscreen for APE1 Inhibitors: qHTS Validation Assay for Inhibitors of Endonuclease IV (AID 1708)
Summary of the method: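 Enzymatic AP-site incision assay using a double-stranded THF substrate labelled with TAMRA and BHQ-2; released fluorescence signals activity. Enzyme 2 nM, substrate 50 nM, 15 min compound preincubation.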

[9] = qHTS for differential inhibitors of proliferation of Plasmodium falciparum line 7G8 (AID 1815);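 further: potency means the concentration at half of the fitted maximal effect; parasite growth measured after three days of incubation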
[10] = qHTS for differential inhibitors of proliferation of Plasmodium falciparum line GB4 (AID 1816); settings: Potency: Plasmodium falciparum GB4 proliferation inhibition;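 further: potency means the concentration at half of the fitted maximal effect; parasite growth measured after 72 h incubation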
[11] = qHTS for differential inhibitors of proliferation of Plasmodium falciparum line D10 (AID 1877);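 further: potency means the concentration at half of the fitted maximal effect; parasites grown with compound for 72 h before DNA staining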
[12] = qHTS for differential inhibitors of proliferation of Plasmodium falciparum line Dd2 (AID 1882); settings: Potency: Plasmodium falciparum Dd2 proliferation inhibition; further: potency means the concentration at half of the fitted maximal effect; nearly all actives have a fitted effect of over 65% in size
Summary of the method: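 SYBR Green I DNA fluorescence read-out, ex 485/em 535 nm. Signals were normalized to 0.29 uM artemisinin and DMSO wells, then corrected using vehicle-only plates flanking each stack. Parasite growth ran 72 h in erythrocytes before lysis.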

[13] = qHTS for differential inhibitors of proliferation of Plasmodium falciparum line W2 (AID 1883); settings: Potency: Plasmodium falciparum W2 proliferation inhibition;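 further: potency means the concentration at half of the fitted maximal effect; parasites grown with compound for 72 h before lysis and staining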
[14] = qHTS for differential inhibitors of proliferation of Plasmodium falciparum line HB3 (AID 1886); settings: Potency: Plasmodium falciparum HB3 proliferation inhibition;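 further: potency means the concentration at half of the fitted maximal effect; parasites grown with compound for 72 h before SYBR Green readout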
[15] = target: Ferritin light chain (Equus caballus) (UniProt P02791); assay: qHTS Validation Assay for Identification of Novel General Anesthetics (AID 2323); further: series mostly up to about 77 µM
Summary of the method: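 Normalized fluorescence response, scaled between free 1-AMA and 1-AMA/apoferritin complex, fitted to a four-parameter Hill equation for concentration-effect values. Binding mix: 10 uM horse-spleen apoferritin, 50% saturated 1-AMA in PBS; read 380/535 nm after 10 min.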

[16] = target: ATP-dependent DNA helicase Q1 (Homo sapiens) (UniProt P46063); assay: qHTS Validation Assay for Inhibitors of RecQ-Like Dna Helicase 1 (RECQ1) (AID 2353)
Summary of the method: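 50 nM RECQ1T1 preincubated 15 min with compound in Tris pH 8.0 buffer with MgCl2, DTT, Tween-20 and 2.5 ug/ml poly(dI-dC); started with 200 nM TAMRA/BHQ-2 forked duplex and 2 mM ATP. Unwinding read as fluorescence (525/598 nm), two reads 2 h apart.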

[17] = Validation screen for inhibitors of Lassa infection (AID 463096; calls by dose curve)
[18] = target: M-phase phosphoprotein 8 (Homo sapiens) (UniProt Q99549); assay: qHTS Validation Assay for Inhibitors for MPP8 Chromodomain Interactions with Methylated Histone Tails (AID 488949); further: potency means the concentration at half of the fitted maximal effect; nearly all actives have a fitted effect of over 55% in size
Summary of the method: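 Chemiluminescent proximity assay: histidine-tag capture via nickel acceptor beads, biotin peptide via streptavidin donor beads. Protein and peptide each at 50 nM, pH 7.4, with 30 min incubations at room temperature for complex formation, compound exposure and bead binding.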

[19] = target: Transient receptor potential cation channel subfamily V member 1 (Homo sapiens) (UniProt Q8NER1); assay: HTS Assay for Compounds that Act as Enhancers of the Vanilloid Receptor 1 (AID 488979)
Summary of the method: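 Calcium influx kinetics via Fluo-8 (480/520 nm) in TRPV1-expressing cells, 2000/well cultured overnight at 35.5C. Compound-alone read 3 min (agonist phase), followed by EC20 capsaicin challenge for 2 min (enhancer phase).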

[20] = target: Thyrotropin-releasing hormone receptor (Homo sapiens) (UniProt P34981); assay: qHTS for Small Molecule Agonists and Allosteric Enhancers of Human TRH Receptor: Validation Screen for Agonists (AID 493127;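 active means calcium activation more than 3 SD above the typical response in the agonist read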;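 further: intracellular calcium rise by fluo-8 fluorescence before TRH EC20 addition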); settings: TRH receptor agonist cell assay; at 2 µM; hits give high values
Summary of the method: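 TRHR-expressing cells were plated overnight in serum-containing medium, then loaded with fluo-8 calcium dye at room temperature for 30 min–1.5 h. After a 10 s baseline, compound was pin-transferred and calcium fluorescence (ex 480/em 530) read kinetically for agonist response.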

[21] = target: Galactokinase (Homo sapiens) (UniProt P51570); assay: qHTS Validation Assay for Inhibitors of Human Galactokinase (GALK) (AID 493189)
Summary of the method: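 Enzyme activity is inferred from ATP consumption: human GALK phosphorylates galactose (100 uM) using 35 uM ATP for 1 h at room temperature, and luciferase-based Kinase-Glo Plus reports unconsumed ATP.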

Sequence of Rap guanine nucleotide exchange factor 3 (Homo sapiens) (O95398 whole entry, looked up): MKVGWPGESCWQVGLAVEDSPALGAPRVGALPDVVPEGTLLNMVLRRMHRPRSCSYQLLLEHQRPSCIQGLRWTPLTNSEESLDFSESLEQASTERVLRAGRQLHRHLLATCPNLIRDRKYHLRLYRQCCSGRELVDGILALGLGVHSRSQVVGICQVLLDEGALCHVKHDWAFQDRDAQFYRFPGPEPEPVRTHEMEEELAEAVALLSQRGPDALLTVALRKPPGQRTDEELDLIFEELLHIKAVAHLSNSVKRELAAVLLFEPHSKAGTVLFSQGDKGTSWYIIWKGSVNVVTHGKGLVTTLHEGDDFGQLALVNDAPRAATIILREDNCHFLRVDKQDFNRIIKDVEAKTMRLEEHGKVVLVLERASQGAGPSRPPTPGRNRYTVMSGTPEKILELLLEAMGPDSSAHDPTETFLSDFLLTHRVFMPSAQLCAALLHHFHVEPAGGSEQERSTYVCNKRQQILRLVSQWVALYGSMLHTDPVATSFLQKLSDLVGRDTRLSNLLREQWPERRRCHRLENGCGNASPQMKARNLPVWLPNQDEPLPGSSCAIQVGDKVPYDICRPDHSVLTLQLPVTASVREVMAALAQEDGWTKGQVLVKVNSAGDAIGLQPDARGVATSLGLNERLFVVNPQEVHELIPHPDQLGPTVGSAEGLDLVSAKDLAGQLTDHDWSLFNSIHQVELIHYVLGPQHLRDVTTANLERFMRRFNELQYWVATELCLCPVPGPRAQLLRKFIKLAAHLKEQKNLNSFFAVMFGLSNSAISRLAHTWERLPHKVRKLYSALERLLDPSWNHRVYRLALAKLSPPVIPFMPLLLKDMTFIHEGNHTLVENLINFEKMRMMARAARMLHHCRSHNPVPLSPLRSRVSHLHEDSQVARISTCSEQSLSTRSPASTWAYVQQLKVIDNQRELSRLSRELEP
Sequence of Rap guanine nucleotide exchange factor 4 (Homo sapiens) (Q8WZA2 whole entry, looked up): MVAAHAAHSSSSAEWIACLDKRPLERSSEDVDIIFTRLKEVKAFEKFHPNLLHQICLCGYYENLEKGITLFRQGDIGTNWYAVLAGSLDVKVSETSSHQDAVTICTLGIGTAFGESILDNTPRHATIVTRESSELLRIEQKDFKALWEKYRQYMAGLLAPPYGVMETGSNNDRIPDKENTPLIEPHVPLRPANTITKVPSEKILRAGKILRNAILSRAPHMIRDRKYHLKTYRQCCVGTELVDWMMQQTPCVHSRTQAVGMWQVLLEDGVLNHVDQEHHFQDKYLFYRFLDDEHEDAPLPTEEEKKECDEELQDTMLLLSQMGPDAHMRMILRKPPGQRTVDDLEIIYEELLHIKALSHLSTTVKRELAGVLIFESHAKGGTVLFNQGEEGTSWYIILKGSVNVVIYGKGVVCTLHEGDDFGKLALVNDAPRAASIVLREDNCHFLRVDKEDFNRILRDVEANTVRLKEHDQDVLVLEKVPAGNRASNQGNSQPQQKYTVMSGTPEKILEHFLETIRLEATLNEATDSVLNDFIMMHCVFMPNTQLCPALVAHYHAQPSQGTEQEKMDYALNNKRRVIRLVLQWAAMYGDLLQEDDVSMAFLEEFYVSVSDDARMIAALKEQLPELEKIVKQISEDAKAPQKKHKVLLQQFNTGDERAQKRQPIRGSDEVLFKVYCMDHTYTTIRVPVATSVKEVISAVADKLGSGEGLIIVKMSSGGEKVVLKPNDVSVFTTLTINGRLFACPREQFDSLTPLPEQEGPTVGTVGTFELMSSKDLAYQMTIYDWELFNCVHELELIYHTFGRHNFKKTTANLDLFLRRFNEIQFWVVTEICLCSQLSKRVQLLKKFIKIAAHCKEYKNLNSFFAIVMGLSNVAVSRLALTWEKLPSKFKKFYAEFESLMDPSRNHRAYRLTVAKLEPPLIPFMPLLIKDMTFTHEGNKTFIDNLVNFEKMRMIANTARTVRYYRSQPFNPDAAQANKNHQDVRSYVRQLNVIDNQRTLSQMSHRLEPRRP
Sequence of M-phase phosphoprotein 8 (Homo sapiens) (Q99549 whole entry, looked up): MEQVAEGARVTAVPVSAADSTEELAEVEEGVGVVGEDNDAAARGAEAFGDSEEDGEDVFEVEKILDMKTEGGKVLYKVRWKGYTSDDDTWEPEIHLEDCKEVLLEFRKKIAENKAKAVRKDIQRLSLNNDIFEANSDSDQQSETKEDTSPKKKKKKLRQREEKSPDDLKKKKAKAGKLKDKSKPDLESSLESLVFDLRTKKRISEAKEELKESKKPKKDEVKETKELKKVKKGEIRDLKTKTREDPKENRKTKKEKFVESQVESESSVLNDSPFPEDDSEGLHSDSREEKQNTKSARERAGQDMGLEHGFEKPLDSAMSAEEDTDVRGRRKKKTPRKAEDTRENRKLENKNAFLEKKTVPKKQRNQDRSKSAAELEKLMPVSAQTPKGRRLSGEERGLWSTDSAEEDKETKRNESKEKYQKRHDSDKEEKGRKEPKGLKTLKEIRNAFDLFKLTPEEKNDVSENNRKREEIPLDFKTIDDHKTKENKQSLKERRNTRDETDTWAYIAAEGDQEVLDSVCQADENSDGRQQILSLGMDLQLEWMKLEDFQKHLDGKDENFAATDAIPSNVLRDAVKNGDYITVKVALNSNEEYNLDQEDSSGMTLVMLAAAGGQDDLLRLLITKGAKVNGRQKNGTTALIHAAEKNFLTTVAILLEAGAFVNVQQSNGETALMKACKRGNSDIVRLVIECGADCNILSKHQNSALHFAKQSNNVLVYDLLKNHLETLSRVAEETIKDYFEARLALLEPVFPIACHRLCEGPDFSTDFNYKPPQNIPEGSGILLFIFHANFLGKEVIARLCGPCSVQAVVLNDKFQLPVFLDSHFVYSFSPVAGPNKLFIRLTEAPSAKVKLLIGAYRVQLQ
Sequence of ATP-dependent DNA helicase Q1 (Homo sapiens) (P46063 whole entry, looked up): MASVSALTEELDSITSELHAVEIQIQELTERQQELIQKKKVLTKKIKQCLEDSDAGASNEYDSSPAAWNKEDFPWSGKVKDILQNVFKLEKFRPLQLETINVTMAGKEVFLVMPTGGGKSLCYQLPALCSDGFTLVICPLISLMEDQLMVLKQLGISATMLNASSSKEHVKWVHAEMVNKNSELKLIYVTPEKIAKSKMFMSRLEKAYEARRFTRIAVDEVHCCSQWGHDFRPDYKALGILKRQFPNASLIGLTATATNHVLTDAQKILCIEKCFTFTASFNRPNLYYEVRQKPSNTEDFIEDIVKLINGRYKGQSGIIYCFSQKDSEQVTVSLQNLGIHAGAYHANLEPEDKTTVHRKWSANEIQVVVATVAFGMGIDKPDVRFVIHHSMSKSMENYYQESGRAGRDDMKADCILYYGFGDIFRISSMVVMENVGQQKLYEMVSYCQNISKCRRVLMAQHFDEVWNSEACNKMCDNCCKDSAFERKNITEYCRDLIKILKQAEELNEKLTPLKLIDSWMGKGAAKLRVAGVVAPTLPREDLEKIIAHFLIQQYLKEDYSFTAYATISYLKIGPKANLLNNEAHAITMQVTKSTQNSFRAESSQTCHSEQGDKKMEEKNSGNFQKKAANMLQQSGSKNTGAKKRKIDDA
Sequence of Thyrotropin-releasing hormone receptor (Homo sapiens) (P34981 whole entry, looked up): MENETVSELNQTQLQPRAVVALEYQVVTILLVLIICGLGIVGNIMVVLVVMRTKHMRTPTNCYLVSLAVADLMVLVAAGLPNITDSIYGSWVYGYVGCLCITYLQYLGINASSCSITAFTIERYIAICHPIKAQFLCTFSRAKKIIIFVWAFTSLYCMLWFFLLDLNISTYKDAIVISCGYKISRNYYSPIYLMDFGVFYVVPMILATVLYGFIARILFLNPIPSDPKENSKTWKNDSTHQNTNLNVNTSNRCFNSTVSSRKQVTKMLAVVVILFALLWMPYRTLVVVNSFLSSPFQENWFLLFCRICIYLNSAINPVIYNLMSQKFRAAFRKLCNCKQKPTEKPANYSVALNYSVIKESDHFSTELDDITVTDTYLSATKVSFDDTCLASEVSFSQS
Sequence of Transient receptor potential cation channel subfamily V member 1 (Homo sapiens) (Q8NER1 whole entry, looked up): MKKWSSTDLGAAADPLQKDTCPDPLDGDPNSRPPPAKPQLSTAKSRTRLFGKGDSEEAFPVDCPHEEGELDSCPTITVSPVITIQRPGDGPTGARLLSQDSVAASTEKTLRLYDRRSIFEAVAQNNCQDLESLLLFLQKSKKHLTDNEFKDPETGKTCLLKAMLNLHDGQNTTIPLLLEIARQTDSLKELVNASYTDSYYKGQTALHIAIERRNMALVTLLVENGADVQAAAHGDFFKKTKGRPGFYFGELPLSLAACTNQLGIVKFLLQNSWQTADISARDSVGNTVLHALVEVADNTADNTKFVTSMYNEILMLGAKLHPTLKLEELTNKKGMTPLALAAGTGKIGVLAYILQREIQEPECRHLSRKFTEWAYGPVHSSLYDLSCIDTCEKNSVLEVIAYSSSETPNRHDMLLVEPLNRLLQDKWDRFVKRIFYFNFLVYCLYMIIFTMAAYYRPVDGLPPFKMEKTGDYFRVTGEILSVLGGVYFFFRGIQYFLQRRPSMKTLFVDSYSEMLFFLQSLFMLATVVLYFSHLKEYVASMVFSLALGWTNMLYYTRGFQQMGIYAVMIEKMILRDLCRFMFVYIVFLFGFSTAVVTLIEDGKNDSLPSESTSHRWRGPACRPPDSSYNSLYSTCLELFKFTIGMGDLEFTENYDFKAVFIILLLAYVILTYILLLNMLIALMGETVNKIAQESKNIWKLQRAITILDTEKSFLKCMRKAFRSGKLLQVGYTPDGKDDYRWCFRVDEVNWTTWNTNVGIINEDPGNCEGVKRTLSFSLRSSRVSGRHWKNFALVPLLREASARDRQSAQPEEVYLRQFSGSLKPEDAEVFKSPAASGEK
Sequence of DNA repair nuclease/redox regulator APEX1 (Homo sapiens) (P27695 whole entry, looked up): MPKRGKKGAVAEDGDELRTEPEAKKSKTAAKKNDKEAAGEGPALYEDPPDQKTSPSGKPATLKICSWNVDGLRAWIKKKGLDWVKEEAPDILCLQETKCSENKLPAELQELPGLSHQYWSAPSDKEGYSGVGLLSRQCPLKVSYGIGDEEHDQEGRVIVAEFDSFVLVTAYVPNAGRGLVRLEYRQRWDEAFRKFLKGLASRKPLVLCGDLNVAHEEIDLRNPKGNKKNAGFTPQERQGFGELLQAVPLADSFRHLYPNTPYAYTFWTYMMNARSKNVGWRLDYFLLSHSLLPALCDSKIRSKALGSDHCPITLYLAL

In the case of `COc1cccc(C(c2nnnn2C2CCCCC2)N2CCC3(CC2)C(=O)NCN3c2ccccc2)c1OC` (stereo not drawn), the Potency [1] is reported as “inactive” and the Potency [2] is reported as “inactive”.
For `Cn1cccc1/C=C1/C(=O)NC(=O)N(Cc2ccccc2)C1=O`, the Potency [1] was “inactive”, the Potency [2] was “inactive” and the Potency [3] was “inactive”. The outcome [4] was “inactive” and the Potency [5] was “inactive”.
With `O=C1NC(=O)N(Cc2ccco2)C(=O)/C1=C/c1cccn1CCOc1ccccc1Cl` the Potency [1] was “inactive”, the Potency [2] was “inactive” and the Potency [3] was “inactive”. For the same molecule, the outcome [4] was “inactive” and the Potency [5] was “inactive”.
With `COc1cccc(C(c2nnnn2Cc2ccccc2)N2CCC(n3c(=O)[nH]c4ccccc43)CC2)c1OC` (stereo not drawn) the Potency [1] was “inactive” and the Potency [2] was “inactive”.
With `CC(=O)C1C2c3ccccc3OC1(C)N=c1s/c(=C/c3cn(C)nc3C)c(=O)n12` (stereo not drawn) the Potency [1] was “inactive”, the Potency [2] was “inactive” and the Potency [3] was “inactive”. The outcome [4] was “inactive” and the Potency [5] was “inactive”.
For `CC(c1ccccc1)(c1ccccc1)c1ccncc1`, the Potency [1] was “inactive”, the activation [2] was 0% [at 17.1 µM, percent relative to cAMP agonist control] and the activity change, negative = inhibition [3] was -28.4% [at 12.7 µM].
With `Cc1cc(C=C2C(=O)NC(=S)NC2=O)c(C)n1C1CCCC1` the Potency [1] was “inactive”, the Potency [2] was “inactive” and the Potency [3] was “inactive”. The outcome [4] was “inactive” and the Potency [5] was “inactive”.
With `Cc1ccc(-n2c(O)c(C=NCc3ccco3)c(=O)[nH]c2=S)cc1C` the Potency [1] was “inactive”, the Potency [2] was “inactive” and the Potency [3] was “inactive”. For the same molecule, the outcome [4] was “inactive”.
With `Cn1cccc1/C=C1\C(=O)NC(=O)N(Cc2ccccc2)C1=O` the Potency [1] was “inactive”, the Potency [2] was “inactive” and the Potency [3] was “inactive”. For the same molecule, the outcome [4] was “inactive”.
In the case of `Cc1cccc(-n2c(O)c(/C=C/C=Nc3ccccc3)c(=O)[nH]c2=O)c1`, the Potency [6] is reported as “inactive”, the Potency [3] is reported as 33.8 µM (active) and the outcome [4] is reported as “inactive”. For the same molecule, the Potency [5] was 39.8 µM (active).
In the case of `CC(=O)C1C2c3ccccc3O[C@@]1(C)N=c1s/c(=C/c3ccoc3)c(=O)n12` (stereo partly drawn), the Potency [1] is reported as “inactive”, the Potency [2] is reported as “inactive” and the Potency [3] is reported as “inactive”.
In the case of `Cn1cccc1/C=C1/C(=O)NC(=O)N(Cc2ccc(F)cc2)C1=O`, the Potency [1] is reported as “inactive”, the Potency [2] is reported as “inactive” and the Potency [3] is reported as “inactive”. The outcome [4] was “inactive”.
In the case of `CCC(C)c1ccc(N2C(=O)NC(=O)/C(=C/c3cccn3CCOc3ccc(C)cc3)C2=O)cc1` (stereo not drawn), the Potency [1] is reported as “inactive”, the Potency [2] is reported as “inactive” and the Potency [3] is reported as “inactive”. The Potency [5] was “inactive”.
For `Nc1c(Br)cc2c3c(cccc13)-c1ccccc1-2`, the activation [2] was 8.9% [at 17.1 µM, percent relative to cAMP agonist control], the activity change, negative = inhibition [3] was 2.51% [at 12.7 µM] and the activity change, negative = inhibition [4] was 16.7% [at 30.8 µM].
In the case of `Oc1cc2c(cc1O)[C@H]1c3ccccc3CNC1CC2` (stereo partly drawn), the Potency [7] is reported as “inactive”, the Potency [8] is reported as “inactive” and the Potency [9] is reported as 10 µM (active). For the same molecule, the Potency [10] was 12.6 µM (active), the Potency [11] was 11.2 µM (active) and the Potency [12] was 8.91 µM (active). For the same molecule, the Potency [13] was 10 µM (active), the Potency [14] was 11.2 µM (active) and the Potency [15] was “inactive”. For the same molecule, the outcome [16] was “inactive”, the Potency [17] was “inactive” and the Potency [18] was 25.1 µM (active). For the same molecule, the outcome [19] was “inactive”, the activation [20] was 0.812% and the outcome [21] was “inactive”.
